# Screening data (PubChem)
# Most compounds without a hit are left out; they make up all but 2.8% or so of the library.
# HSP90 inh: inhibitors of HSP90 luciferase refolding in rabbit reticulocyte lysate. luciferase refolding luminescence, 3 h. actives 0.91% (n = 290,000). AID 1789. inhibition, % at 5.6 µM;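 active means inhibition above the screen-wide mean plus 3 SD, computed separately per campaign, cut at about 16% in these data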;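 further: 0% = DMSO wells and 100% = 60 µM geldanamycin wells; inhibitors lower the luminescence because luciferase stays unfolded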
# SENP8 block-1: blocks human SENP8 cleavage of Nedd8 substrate; Q96LD8; recombinant SENP8, Nedd8 substrate fluorescence; inhibition, % at 20 µM; actives 0.64% (n = 360,000); AID 602440; in the data active means inhibition mostly above about 40%, no sharp cut-off; inactive means mostly below about 27%
# Target sequence (Q96LD8 whole entry, looked up): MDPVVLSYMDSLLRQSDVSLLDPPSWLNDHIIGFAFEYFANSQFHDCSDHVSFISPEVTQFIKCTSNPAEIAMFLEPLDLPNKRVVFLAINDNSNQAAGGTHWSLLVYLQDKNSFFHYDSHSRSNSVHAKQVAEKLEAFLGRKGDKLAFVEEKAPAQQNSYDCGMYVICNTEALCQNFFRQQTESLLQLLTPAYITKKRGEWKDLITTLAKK
# SENP7 inh: SENP7 protease inhibition. recombinant SENP7, Z-RLRGG-aminoluciferin luminescence, 40 min. inhibition, % at 5 µM. actives 1.5% (n = 330,000);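 active means inhibition above about 50% at the single test dose, limit read from the data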;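 further: plate controls were DMSO with enzyme for no effect and no enzyme buffer wells for full effect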
# Target sequence (Q9BQF6 706-1050 limits assumed): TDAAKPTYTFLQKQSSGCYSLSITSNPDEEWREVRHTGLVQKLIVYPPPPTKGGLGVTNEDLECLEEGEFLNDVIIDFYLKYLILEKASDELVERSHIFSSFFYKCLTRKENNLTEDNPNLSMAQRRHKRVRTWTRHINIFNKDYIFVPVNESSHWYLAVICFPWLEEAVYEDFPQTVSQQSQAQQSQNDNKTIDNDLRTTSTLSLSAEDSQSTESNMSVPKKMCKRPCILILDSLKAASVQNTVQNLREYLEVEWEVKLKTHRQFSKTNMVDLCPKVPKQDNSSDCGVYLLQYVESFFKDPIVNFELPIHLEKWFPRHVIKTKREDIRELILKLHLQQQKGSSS
# SENP6 inh: blocks the human protease SENP6 | inhibition, % at 10 µM | actives 1.8% (n = 330,000) | Recombinant SENP6 catalytic domain, aminoluciferin luminescence;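 active means inhibition above about 50% at the single tested dose, limit read from the data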;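 further: plate controls were DMSO wells with enzyme for no effect and DMSO wells lacking enzyme for full effect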
# SENP8 block-2: blocks the human protease SENP8. purified SENP8, Z-RLRGG-aminoluciferin cleavage, luminescence. inhibition, % at 10 µM. Q96LD8. actives 1.2% (n = 330,000); in the data active means inhibition above about 50%
# HSP90 inh confirm: HSP90 inhibition, confirmation assay. rabbit reticulocyte lysate, luciferase refolding luminescence, 3 h. inhibition, % at 5.9 µM. actives 64% (n = 2,300). shares compounds with HSP90 inh. AID 1846; in the data active means inhibition above about 18%;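 further: 0% = vehicle wells and 100% = reference inhibitor wells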
# luciferase ctr: firefly luciferase inhibition, HSP90 counter-screen. actives 48% (n = 2,300). inhibition, % at 5.9 µM. shares compounds with HSP90 inh. purified native firefly luciferase, luminescence;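 active means inhibition above the mean inhibition of all tested sample wells plus 3 SD, cut at about 10% in these data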;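 further: 0% = DMSO with luciferase and 100% = wells lacking luciferase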
# The depositor's hits bear a star; i = inactive; · = no result given.
SMILES,HSP90 inh,SENP8 block-1,SENP7 inh,SENP6 inh,SENP8 block-2,HSP90 inh confirm,luciferase ctr
CCN(CC)P(=O)(Nc1ccc([N+](=O)[O-])cc1)c1c(C)nn(CCC#N)c1NC(=O)c1ccc(Cl)cc1 (stereo unspecified),57.4*,21.9,1.9,-20.0,2.2,14.2,-7.9
O=[N+]([O-])c1ccc(O)c(/C=N/n2cnnc2)c1,-1.9,11.4,2.2,-3.6,3.2,·,·
Cc1ccc(C(=O)N(Cc2ccccc2)C(C)(C)C)cc1C,2.9,10.8,-3.8,13.5,0.9,·,·
O=C(CC(=O)c1ccccc1)c1ccccc1,·,4.7,·,·,·,·,·
C[C@H](NC(=O)c1nc[nH]c1C(=O)NCC(=O)OCc1ccccc1)C(=O)OC(C)(C)C,62.0*,4.5,1.5,12.9,0.9,-9.6,-16.5
CCOc1ccc2nc(COC(=O)c3cccs3)c(C(C)=O)[n+]([O-])c2c1,28.7*,-41.3,1.8,-19.6,4.6,-4.6,-11.4
O=C(Nc1cccc(F)c1)c1c(O)c2cccc3c2n(c1=O)CCC3,0.6,·,-0.6,-8.8,0.1,·,·
CC1=C(C)CS(=O)N(S(=O)(=O)c2ccccc2)C1 (stereo unspecified),8.1,29.6,7.9,-11.2,0.7,·,·
CN(C)c1ccc(/C=C(\Cl)c2nc3ccccc3s2)cc1,49.1*,-71.7,·,·,·,71.1*,71.5*
O=C(CCl)N1CCN(C(=O)C2COc3ccccc3O2)CC1 (stereo unspecified),·,17.6,-7.3,4.5,1.7,·,·
Cc1ccc(Cc2nc(-c3ccncc3)no2)cc1,0.8,18.5,5.1,-7.9,0.2,·,·
O=C(NCC1CC1)Nc1ccccc1,-6.5,14.7,·,·,·,·,·
COc1ccc(C(=O)Nn2c(SCC(=O)N3CCC(C)CC3)nc3ccccc3c2=O)cc1,73.4*,-5.4,-4.1,9.7,13.4,71.2*,67.4*
COc1ccc2cc(C(=O)NCc3ccco3)c(=Nc3ccc(C(=O)O)cc3)oc2c1,2.9,-299.2,2.2,9.9,2.9,·,·
O=C1/C(=C/c2cccs2)N=C(c2cccs2)N1Nc1ccccc1,1.0,29.3,5.5,-20.0,5.4,·,·
COc1ccc(CN2CCN(Cc3ccccc3C(F)(F)F)CC2)c(OC)c1,1.7,14.1,1.9,-7.7,0.6,·,·
COc1ccc(-c2csc3ncnc(N4CCN(c5cccc(Cl)c5)CC4)c23)cc1,-1.4,-2.3,-1.0,-9.9,-2.9,·,·
COc1cc(OC)cc(C2C(C#N)=C(N)Oc3n[nH]c(-c4cccnc4)c32)c1 (stereo unspecified),17.6*,12.2,3.0,-2.3,1.3,-2.8,-1.6
COc1ccc(NC(=S)NNC(=O)Cn2nc([N+](=O)[O-])cc2C)cc1,40.7*,8.1,5.6,-18.0,-8.9,4.4,1.0
CC1=NN(C(N)=S)C(=O)C1N=Nc1ccc(O)cc1 (stereo unspecified),2.8,0.2,21.6,27.7,13.3,·,·
O=C1CC(c2nc3ccccc3[nH]2)CN1Cc1ccccc1 (stereo unspecified),-2.9,9.7,-5.1,-9.3,2.5,·,·
Cc1nc(-c2nnc(-c3ccccc3)o2)c(C(F)(F)F)o1,2.3,8.3,-12.6,-16.6,-6.5,·,·
COc1cc(C2Nc3ccccc3C(=O)N2c2ccc3c(c2)OCCO3)ccc1OCC(C)C (stereo unspecified),44.7*,-325.5,-1.4,-29.0,-6.0,4.0,-9.6
COc1ccc(-c2c(C)nc3c(-c4ccc(F)cc4)cnn3c2N)cc1,17.4*,-265.4,3.7,-15.2,-13.3,16.5*,11.3*
Cc1cccc(CC(=O)N2CCC(N3CCC(C(=O)N4CCOCC4)CC3)CC2)c1,51.1*,26.1,0.7,-18.7,4.1,-6.7,-8.0
SMILES,HSP90 inh,SENP8 block-1,SENP7 inh,SENP6 inh,SENP8 block-2,HSP90 inh confirm,luciferase ctr
Clc1cccc(-c2ccc(/C=N/n3cnnc3)o2)c1Cl,-0.4,0.7,-2.8,4.7,0.4,·,·
COc1ccc(OC)c(C=C2CCc3ccccc3C2=O)c1,·,-15.1,·,·,·,·,·
Cc1ccc(N=Cc2sc(O)c3ccccc23)c(C)c1,6.1,-9.6,-6.5,-25.3,-18.0,·,·
COc1ccc(-c2cn3cc(Cl)ccc3n2)cc1OC,8.6,-270.8,6.5,2.0,1.0,·,·
Cc1c(C(=O)NCc2ccccc2CN2CCCC2)oc2c(F)cccc12,·,15.7,-3.1,0.1,2.8,·,·
Cc1cc(O)ccc1Nc1nc(-c2sc(N)nc2C)cs1,33.7*,3.2,7.9,-0.6,7.6,-3.5,-9.0
Cc1ccc2oc(=O)c(/C=C(\O)c3ccco3)nc2c1,37.4*,14.2,-0.5,-15.6,-11.7,37.0*,-23.3
CCn1c(=O)cc(OCC(=O)NCCc2ccc(OC)c(OC)c2)c2ccccc21,48.5*,-1.8,1.6,-1.0,7.1,-4.3,-15.6
c1ccc(Nc2ccccn2)cc1,-6.0,7.9,4.8,2.2,4.6,·,·
O=C(O)c1cccc(-n2c(O)c(C=C3N=c4ccccc4=N3)sc2=S)c1,47.5*,-116.2,6.7,33.6,27.3,66.4*,-1.5
Cc1ccc2cc(CCNC(=O)c3ccc(S(=O)(=O)N4CCCCC4)cc3)c(=O)[nH]c2c1,34.9*,-32.4,7.7,-1.6,2.2,0.4,-4.2
Cc1cc(C)c(C)c(OCC(=O)O/N=C(\N)c2ccccn2)c1,-0.8,7.6,4.1,-8.5,0.3,·,·
CC1=NN(c2ccc(C(=O)O)cc2)C(=O)/C1=C\c1ccc(OC(=O)c2cccs2)cc1,26.4*,61.1*,35.7,7.9,-4.3,4.5,17.0*
CC(=O)COC(=O)c1ccc2noc(-c3ccccc3)c2c1,19.7*,-47.7,8.7,12.4,6.4,5.4,-11.9
CC(C)(CNC(=O)c1cccc(NS(=O)(=O)c2ccc(Br)cc2)c1)N1CCOCC1,-7.8,6.0,-2.5,-13.3,-1.2,·,·
CCN(CC)CC(=O)Nc1c(C)cccc1C,1.8,5.1,2.1,-1.4,0.7,·,·
Cc1nc(N)sc1-c1csc(Nc2ccccc2)n1,25.5*,-13.2,2.2,14.4,-2.4,-5.0,-16.1
O=C(Oc1ccc[nH]c1=O)c1ccccc1,·,12.8,·,·,·,·,·
COCCN1C(=O)C(=O)/C(=C(/O)c2ccc(S(=O)(=O)N3CCOCC3)cc2)C1c1ccc(O)cc1 (stereo unspecified),5.6,7.8,15.7,27.2,7.9,·,·
COc1ccc(-c2csc(NC(=S)NC(=O)/C=C/c3ccc(C(C)C)cc3)n2)cc1OC,18.9*,13.4,-1.5,2.4,2.9,13.1,0.4
Cc1ccc(C(=O)NCCn2cc(SCC(=O)Nc3cc(C)on3)c3ccccc32)cc1,28.5*,16.9,3.7,-8.4,2.6,31.3*,6.6
O=C(O)/C=C/c1cnn(-c2ccccc2)c1,53.3*,4.8,·,·,·,59.4*,38.0*
COc1ccccc1OCc1ccc(C(=O)N(C)c2ccccc2)o1,31.9*,5.2,5.7,17.5,6.4,3.7,-2.1
